# The campaign covered roughly 5,500 compounds. About 2,000 (36%) were called active. Inconclusive results (about 18%) are left out. The list shows a part of the results. A number with no mark means an inactive call. Rule as the data show it: active = normalized growth mostly below about 0.91 (no sharp cut-off); inconclusive = no clear call, values can overlap the other calls; inactive = mostly above about 0.92.
# Experiment: chemical genetic growth profiling, strain panel (AID 1159580);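 also: tested at 20 µM; growth read once vehicle control cultures reached saturation at 30 °C; 1 = growth at the plate median or of vehicle wells; lower values mean less growth of the strain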
# Conditions: growth OD
smiles,measurement,setting,value
O=c1cc(C(F)(F)F)[nH]c2cc(Cl)cc(Cl)c12,normalized growth,"S. cerevisiae deletion strains, locus YAL013W, strain DEP1, hits give low values",0.59 (active)
same,normalized growth,"S. cerevisiae deletion strains, locus YBR229C, strain ROT2, hits give low values",0.47 (active)
same,normalized growth,"S. cerevisiae deletion strains, locus YCL061C, strain MRC1, hits give low values",0.649 (active)
same,normalized growth,"S. cerevisiae deletion strains, locus YDL101C, strain DUN1, hits give low values",0.513 (active)
same,normalized growth,"S. cerevisiae deletion strains, locus YDR150W, strain NUM1, hits give low values",0.627 (active)
same,normalized growth,"S. cerevisiae deletion strains, locus YEL061C, strain CIN8, hits give low values",0.745 (active)
same,normalized growth,"S. cerevisiae deletion strains, locus YGR078C, strain PAC10, hits give low values",0.475 (active)
same,normalized growth,"S. cerevisiae deletion strains, locus YHR030C, strain SLT2, hits give low values",0.564 (active)
same,normalized growth,"S. cerevisiae deletion strains, locus YHR087W, strain rtc3, hits give low values",0.544 (active)
same,normalized growth,"S. cerevisiae deletion strains, locus YJL187C, strain SWE1, hits give low values",1.01
same,normalized growth,"S. cerevisiae deletion strains, locus YJR043C, strain POL32, hits give low values",0.697 (active)
same,normalized growth,"S. cerevisiae deletion strains, locus YJR075W, strain HOC1, hits give low values",0.514 (active)
same,normalized growth,"S. cerevisiae deletion strains, locus YLR039C, strain RIC1, hits give low values",0.356 (active)
same,normalized growth,"S. cerevisiae deletion strains, locus YLR058C, strain SHM2 (second series), hits give low values",0.694 (active)
same,normalized growth,"S. cerevisiae deletion strains, locus YLR085C, strain ARP6, hits give low values",0.487 (active)
same,normalized growth,"S. cerevisiae deletion strains, locus YLR262C, strain YPT6, hits give low values",0.428 (active)
same,normalized growth,"S. cerevisiae deletion strains, locus YML094W, strain GIM5, hits give low values",0.854 (active)
same,normalized growth,"S. cerevisiae deletion strains, locus YMR219W, strain ESC1, hits give low values",0.612 (active)
same,normalized growth,"S. cerevisiae deletion strains, locus YMR263W, strain SAP30, hits give low values",0.456 (active)
same,normalized growth,"S. cerevisiae deletion strains, locus YMR307W, strain GAS1, hits give low values",0.561 (active)
same,normalized growth,"S. cerevisiae deletion strains, locus YNL128W, strain TEP1, hits give low values",0.881 (active)
same,normalized growth,"S. cerevisiae deletion strains, locus YNL153C, strain GIM3, hits give low values",0.534 (active)
same,normalized growth,"S. cerevisiae deletion strains, locus YNL298W, strain CLA4 (second series), hits give low values",0.742 (active)
same,normalized growth,"S. cerevisiae deletion strains, locus YNL322C, strain KRE1, hits give low values",0.798 (active)
same,normalized growth,"S. cerevisiae deletion strains, locus YNR030W, strain Alg12, hits give low values",0.664 (active)
same,normalized growth,"S. cerevisiae deletion strains, locus YPL055C, strain LGE1, hits give low values",0.523 (active)
same,normalized growth,"S. cerevisiae deletion strains, locus YPL241C, strain CIN2, hits give low values",0.748 (active)
same,normalized growth,"S. cerevisiae deletion strains, locus YPR135W, strain CTF4, hits give low values",0.714
same,normalized growth,"S. cerevisiae strains, strain wild type, hits give low values",0.836 (active)
